AGP1 TOR yeast – modulators of AGP1-GFP expression in yeast TOR pathway, primary screen, cell-based, multiplex flow cytometry, S. cerevisiae, MLPCN library; 3 h; GFP as percent of DMSO wells; GFP response vs DMSO, % at 10 µM; 0.02% of 320,000 active; AID 2066, 2009;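 active means GFP response relative to DMSO above a set limit, near screen average plus 3 SD, cut at about 150% in these data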;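 further: median GFP channel fluorescence of the gated AGP1 strain per well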
LAP4 TOR yeast – modulators of LAP4-GFP expression in yeast, primary screen, S. cerevisiae, multiplex flow cytometry, MLPCN library; 3 h; median GFP as percent of DMSO wells; AID 2023, 2009; 0.34% of 320,000 active; GFP response vs DMSO, % at 10 µM;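 active means GFP response vs DMSO above a set limit, about the screen mean plus 3 SD, cut at about 150% in these data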
RPL19A TOR yeast – RPL19A-GFP expression modulators in yeast, primary screen, cell-based, S. cerevisiae, multiplex flow cytometry, MLPCN; S. cerevisiae RPL19A-GFP strain, 3 h; active compounds read low; percent response vs DMSO, % at 10 µM; 0.3% of 330,000 active; AID 2025, 2009;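 active means percent response vs DMSO below 50%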;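 further: median channel GFP fluorescence of the barcoded RPL19A-GFP strain; ratio of sample median GFP to plate DMSO average so 100% = DMSO; lower means less RPL19A-GFP as with rapamycin TOR inhibition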
MEP2 TOR yeast – modulators of MEP2-GFP levels in yeast, primary screen, S. cerevisiae, multiplex flow cytometry, MLPCN library | 0.51% of 330,000 active | S. cerevisiae MEP2-GFP strain, 3 h; 100% = DMSO control level | AID 2016, 2009 | GFP response vs DMSO, % at 10 µM;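 active means GFP response versus DMSO above a set limit, roughly screen mean plus 3 SD, cut at about 180% in these data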;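 further: median GFP fluorescence of the barcode-gated MEP2-GFP cells per well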
CIT2 TOR yeast – modulators of CIT2-GFP expression in yeast, primary screen, S. cerevisiae, GFP fusion, multiplex flow cytometry, MLPCN library | S. cerevisiae CIT2-GFP strain, 3 h; 100 means same as DMSO wells | GFP response vs DMSO, % at 10 µM | 0.065% of 320,000 active | AID 2029, 2009;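 active means GFP response relative to DMSO above a set limit, near the screen mean plus 3 SD, cut at about 150% in these data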;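 further: ratio of well median GFP fluorescence to mean of DMSO wells on the plate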
LAP4-GFP pick2 – LAP4-GFP expression modulators in yeast, confirmation, cell-based, second cherry pick, flow cytometry. shares compounds with LAP4 TOR yeast. S. cerevisiae LAP4-GFP strain, 3 h. AID 2621, 2010. 20% of 590 active. GFP response vs DMSO, % at 10 µM;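 active means GFP signal as percent of the solvent control above about 150%, meaning raised reporter expression, limit read from the data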;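 further: ratio of well median GFP fluorescence to plate DMSO mean so 100% = DMSO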
MEP2 cherry2 – modulators of MEP2-GFP levels in yeast, confirmation, S. cerevisiae, flow cytometry GFP, second cherry picks; shares compounds with LAP4 TOR yeast; S. cerevisiae MEP2-GFP strain, 3 h; GFP response vs DMSO, % at 10 µM; 10% of 590 active; AID 2622, 2010;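 active means GFP signal above 150% of the solvent control wells, that is a rise of more than half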;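 further: median channel GFP fluorescence of all gated yeast cells per well; ratio of median GFP to plate DMSO average so 100% = DMSO level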
RPL19A-GFP pick2 – RPL19A-GFP modulators in TOR pathway yeast, confirmation, cell-based, S. cerevisiae, flow cytometry, second cherry pick | shares compounds with LAP4 TOR yeast | S. cerevisiae RPL19A-GFP strain, 3 h; active compounds read low; 100% means same as DMSO wells | GFP response vs DMSO, % at 10 µM | 3% of 590 active;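 active means under 65% GFP response relative to DMSO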;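 further: median GFP channel fluorescence per well over the all cells gate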
CIT2-GFP pick2 – modulators of CIT2-GFP expression in yeast, confirmation, flow cytometry, second cherry pick, single plex. shares compounds with LAP4 TOR yeast. S. cerevisiae CIT2-GFP strain, 3 h; DMSO control wells read 100%. GFP response vs DMSO, % at 10 µM. 8% of 590 active;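 active means GFP response vs DMSO above about 150%, limit read from the data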;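 further: median green fluorescence per well over all gated yeast cells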
AGP1 GFP CP2 – AGP1-GFP expression modulators, hit retest, confirmation, cell-based, flow cytometry, S. cerevisiae, cherry pick set 2; shares compounds with LAP4 TOR yeast; S. cerevisiae AGP1-GFP strain, 3 h; percent response vs DMSO, % at 10 µM; 590 tested, under 10 active;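 active means over 150 percent of DMSO response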;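 further: median GFP channel fluorescence over all cells without mother daughter split; sample median GFP divided by mean DMSO control so 100% equals DMSO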
Yeast autofluor – compound autofluorescence in yeast s288c, dose response, artefact control for yeast TOR pathway GFP screen, s288c strain; S. cerevisiae s288c, 520 nm autofluorescence, flow cytometry, 3 h; active compounds read high; zero means same as solvent-only cells; shares compounds with LAP4 TOR yeast; AID 2757, 2010; fluorescence change (kMESF span) at 33 µM; 610 tested, under 10 active;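 active means fluorescence span over the dose series, or activity score, above about 33, limit read from the data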
Active calls of the source: *; nt = no result shown; + = active, no number. The list is not random: actives were taken first. Their share in the collection is about 0.93%.

SMILES	AGP1 TOR yeast	LAP4 TOR yeast	RPL19A TOR yeast	MEP2 TOR yeast	CIT2 TOR yeast	LAP4-GFP pick2	MEP2 cherry2	RPL19A-GFP pick2	CIT2-GFP pick2	AGP1 GFP CP2	Yeast autofluor
C[C@]12C[C@H](O)[C@@H]3c4ccc(O)cc4CCC3[C@@H]1CCC2=O (some centres not stated)	101	104	96	112	104	nt	nt	nt	nt	nt	nt
Cc1cc(-c2csc(NC(=O)c3cc4ccccc4o3)n2)c(C)n1C	98	99	91	91	86	nt	nt	nt	nt	nt	nt
O=C(/C=C/c1ccnc2ccccc12)c1cccs1	112	172*	99	100	80	nt	nt	nt	nt	nt	0
CC(C)Cn1c(N)c(C(=O)COC(=O)c2c(O)c(Cl)cc(Cl)c2Cl)c(=O)n(C)c1=O	320*	+	300	+	+	96	100	98	90	100	nt
O=C(Nc1nc2ccc(F)cc2s1)c1ccccn1	102	178*	90	103	106	nt	nt	nt	nt	nt	0.82
O=C(COc1ccccc1)NNC(=S)NC(=O)c1ccc(Cl)cc1Cl	98	219*	109	119	92	260*	185*	83	122	117	1.4
O=C(c1ccccn1)c1conc1C(=O)c1ccc(Br)cc1	103	331*	112	281*	192*	nt	nt	nt	nt	nt	2.4
C=CCOc1ccccc1CN1CCC(Cc2ccccc2)CC1	103	90	101	110	108	nt	nt	nt	nt	nt	nt
OC(CNCc1ccccc1)(c1ccc(F)cc1)c1ccc(F)cc1	100	100	96	99	101	nt	nt	nt	nt	nt	nt
CC1=NNC(=O)/C1=C\c1cn(-c2ccccc2)nc1-c1cccs1	88	263*	92	108	94	nt	nt	nt	nt	nt	3
Cc1ccc(/C=C/C(=O)c2ccc([N+](=O)[O-])o2)cc1	88	176*	99	97	87	nt	nt	nt	nt	nt	1.9
COC(=O)CCCC1=CC2=CC(=O)C(C)(OC(=O)CCc3ccccc3)C(=O)C2=CO1 (configuration not stated)	51	156*	88	88	51	112	93	103	102	89	-0.2
N#C/C(=C\c1cc(Br)ccc1F)C(=O)NC1CC1	98	156*	98	94	74	156*	111	95	122	102	0.51
CC(=O)Oc1oc(-c2ccccc2)nc1C=Nc1ccc(N(C)C)cc1	102	110	101	98	94	nt	nt	nt	nt	nt	0
CC(C(=O)c1ccc(Br)cc1)[n+]1cccc2ccccc21 (configuration not stated)	103	84	98	103	101	nt	nt	nt	nt	nt	nt
COc1ccc(N=Cc2nc(-c3ccco3)oc2O)cc1	87	120	92	97	87	nt	nt	nt	nt	nt	nt
Cc1nc(N2CCCCC2)c2c(-c3cccs3)csc2n1	34	98	56	155	100	95	95	99	109	97	nt
CCN(CC(=O)Nc1ccc(Cl)c(C(F)(F)F)c1)CC(=O)NC1CCS(=O)(=O)C1 (configuration not stated)	79	95	60	148	99	99	103	103	98	98	nt
Cc1ccc(C)c(N2N=C(C(=O)NCCN3C(=O)S/C(=C\c4cccnc4)C3=O)CCC2=O)c1	110	113	99	95	105	nt	nt	nt	nt	nt	nt
COc1ccccc1N=Cc1nc(-c2ccccc2)oc1OC(C)=O	91	108	94	95	78	nt	nt	nt	nt	nt	-0.7
O=C(CN1C(=O)c2ccccc2S1(=O)=O)NCc1ccccc1Cl	22	81	95	299*	69	97	94	99	114	96	nt
CCOc1ccc(/C=C/C(=O)c2cc(Br)ccc(=O)c2O)cc1	84	102	96	94	91	nt	nt	nt	nt	nt	nt
CCc1cccc(C)c1NC(=O)c1cc(=O)[nH]c2ccc(S(=O)(=O)N3CCOCC3)cc12	111	109	103	105	99	nt	nt	nt	nt	nt	nt
Cn1cc(C(=O)c2ccc(Cl)cc2Cl)cc1C(=O)N/N=C(\N)COc1cccc(C(F)(F)F)c1	91	84	93	99	107	nt	nt	nt	nt	nt	nt
Cc1cc(O)c(C(=O)/C=C/c2ccc(Cl)cc2)c(=O)o1	77	161*	93	93	95	nt	nt	nt	nt	nt	0.61
C=CCOc1ccc(/C=C/C(=O)OCC(=O)N2CCC(c3ccccc3)=N2)cc1	122	170*	116	174	171*	98	102	98	98	98	nt
CCN1CCN(C2=C(NS(=O)(=O)c3ccc(Br)cc3)C(=O)c3ccccc3C2=O)CC1	104	105	103	99	103	nt	nt	nt	nt	nt	nt
